The results in this text go back to PubChem BioAssay (NCI).

The panel holds about 83,000 compounds, 20% with a hit somewhere; the sample as a whole holds those more often.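 The test compound was applied at a single concentration to cells in 96-well plates for 48 hours, and percent growth was recorded.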 Activity calls are given as the source filed them. How the source made its calls: active means growth percent below 10; inactive means the rest.

The assay deals with MDA-MB-468 breast. Kind of assay: NCI-60 one-dose screen, 48 h (100 = growth as untreated, 0 = no growth, -100 = all killed). Particulars: 10 µM unless noted.
Regarding `N#C/C(=C\c1ccc(N2CCCCC2)cc1)C(=O)Nc1sc2c(c1C#N)CCC2`, the growth was 119% (inactive).

On to `CCOC(=O)c1ccc2c(c1)nc(-c1ccc(OCc3ccccc3)c(OC)c1)n2-c1cc(C(C)(C)C)[nH]n1`, for which the growth was 77% (inactive).

On to `COc1ccc(-c2ccc(-c3ccc(C(=N)N)s3)s2)cc1Cl`, for which the growth is -12.5% (active).

With `CCCCCCCCCCCC1=NC(C)(C)CN1C(C)(C)CO`, the growth was -16% (active).

Regarding `CCN(CC)CCCNC(=O)c1ccc(N)cc1`, the growth is 86.2% (inactive).

Turning to `Cc1ccc(-c2nc([P+](c3ccccc3)(c3ccccc3)c3ccccc3)c(S(=O)(=O)c3ccc(C)cc3)o2)cc1`, the growth is -21.5% (active).

Turning to `O=C(NO)c1ccc(Cn2c(=O)n(CCc3ccc(O)cc3)c(=O)c3ccccc32)cc1`, the growth was 29.8% (inactive).

As to `COc1ccc(-c2nn(-c3ccc(S(C)(=O)=O)cc3)cc2/C=N/O)cc1`, the growth is 117% (inactive).

For `CCOC(=O)c1[nH]c2c(c1C)-c1[nH]c(=O)c(S(=O)(=O)c3ccccc3)cc1SC2`, the growth is 23.9% [100 µM] (inactive).

For the compound `COc1ccc(/C=C2\SC(=S)N(CCCN3CCOCC3)C2=O)c(OC)c1`, the growth was 87.4% (inactive).

Consider `C#Cc1cccc(Nc2ncnc3ccc(-c4cnc(Cl)c(NS(C)(=O)=O)c4)cc23)c1`, for which the growth was -78.8% (active).

On to `N#Cc1ccc(NC(=O)Nc2cccc(C#N)c2)cc1`, for which the growth is 46.5% (inactive).

Consider `CC(=O)[C@@H]1CC[C@]2(C(N)=O)CC[C@]3(C)[C@H](CC[C@@H]4[C@@]5(C)CCC(=O)C(C)(C)[C@@H]5CC[C@]43C)[C@@H]12`, for which the growth is 98.5% (inactive).

On to `COCCn1cc(-c2csc(-c3cn(C)c4ccc(F)cc34)n2)c2cccnc21`, for which the growth is 21.3% (inactive).

With `O=C(Nc1ccc(I)cc1F)c1cc(I)ccc1O`, the growth was -13.2% (active).

Turning to `COc1ccc(-c2nc3ccc(-c4nnc(SCC(=O)Nc5ccc(C(C)=O)cc5)o4)cc3[nH]2)cc1`, the growth was 109% (inactive).

On to `COc1ccc(Nc2nn3c(C)cc(C)nc3c2C(=O)Nc2ccc(C)cc2)c(OC)c1`, for which the growth is 91.6% (inactive).

For the compound `CC(C)(C)c1nc(-c2cccc(NS(=O)(=O)c3c(F)cccc3F)c2F)c(-c2ccnc(N)n2)s1`, the growth was 140% (inactive).

Consider `O=[N+]([O-])c1ccc(Sc2ccncn2)c([N+](=O)[O-])c1`, for which the growth was 24% (inactive).

Regarding `COc1cc(OCc2cccc(-c3ccc4c(c3)OCCO4)c2C)cc(OC)c1C=O`, the growth was 21.8% (inactive).

On to `Nc1c(C(=O)Nc2ccccc2)sc2nc3c(cc12)CCCC3`, for which the growth was 31.1% (inactive).

`CC(O)CN(CC(C)O)N(CC(C)O)CC(C)O` (stereo not given): the growth was 105% (inactive).

As for `CCCCC(CC)CN=C(N)NC(N)=NCCCCCCN=C(N)NC(N)=NCC(CC)CCCC` (stereo not given), the growth is -85.7% (active).

Turning to `CCN1CCN(Cc2ccc(NC(=O)Nc3ccc(-n4ccc5c(NC(=O)c6ccccc6)nccc54)cc3)cc2C(F)(F)F)CC1`, the growth was 60.1% (inactive).

As to `ClCC(Cl)C1CCC(Cl)C(Cl)C1` (stereo not given), the growth was 114% (inactive).

With `Cn1cc2c(c1)-c1nc(Nc3ccccc3)ncc1CC2`, the growth is 47.6% (inactive).

For `CC1(C)CC[C@]2(C(=O)NCCCCCCN(CCCN)CCCN)CC[C@]3(C)C(=CC[C@@H]4[C@@]5(C)CC[C@H](O)C(C)(C)[C@@H]5CC[C@]43C)[C@@H]2C1`, the growth is 98.6% (inactive).

Take `C[n+]1cccc(CC(=O)NO)c1`: the growth is 88.3% (inactive).

Take `CCOC(=O)c1cnc2ccc(Br)cc2c1Nc1cccc(S(N)(=O)=O)c1`: the growth is 106% (inactive).

In the case of `O=C(Nc1cccc([N+](=O)[O-])c1)c1cc2ccccc2cc1O`, the growth was -42.8% (active).

Take `COc1ccc(-c2nc(-c3nc4ccc(C)cc4[nH]3)cc3c2[nH]c2ccccc23)cc1`: the growth is 48.8% (inactive).

Turning to `CNC(=O)c1cc(Oc2ccc(NC(=O)Nc3ccc(Cl)c(C(F)(F)F)c3)c(F)c2)ccn1`, the growth was -49.1% (active).

As to `O=C(/C(Br)=C/c1ccccc1)c1ccccc1`, the growth is -31.9% (active).

Turning to `Cc1sc(NC(=O)c2ccc(C(C)(C)C)cc2)c(C(=O)O)c1C`, the growth is 80% (inactive).

For the compound `COc1cccc(-c2nn(-c3ccccc3)cc2-c2ccnc(NCCCNC(=O)c3ccccc3)c2)c1`, the growth is 15.2% (inactive).

For the compound `NCC(=O)CCC(=O)O`, the growth was 100% (inactive).

Take `COc1cc(C2CC(c3ccc(Nc4nc(NCCO)nc(N5CCOCC5)n4)cc3)=NN2c2cc(Cl)cc(Cl)c2)cc(OC)c1OC` (stereo not given): the growth is 64% (inactive).

In the case of `O=C(O)c1cc2ccccc2cc1Nc1ccccc1`, the growth was 102% (inactive).

As to `O=C(CN1C(=O)S/C(=C\c2ccccc2)C1=O)Nc1ccc(C(=O)/C=C/c2cc3ccccc3nc2Cl)cc1`, the growth was 63.1% (inactive).

Consider `CCNC(=O)Oc1ccc(/C(=C(/CC)Cc2ccccc2)c2ccc(OCCN3CCCC3)cc2)cc1`, for which the growth is 87.5% (inactive).
